Where “and” joins values, the source holds several entries; their conditions need not be identical. Equal values may be shown once. Among all 6,400 compounds or so, about 610 (9.5%) were called active. Rule as the data show it: active = activity change below about -70%; inconclusive = no clear call, values can overlap the other calls; inactive = above that. The entries come from a sample that favours actives as a whole. Some structures have more than one record in an assay (separate samples or runs), and their calls can disagree.

The assay in a line: Toxoplasma gondii ME49Luc growth in HeLa cells, luciferase, no IFN-y, primary screen (AID 1259421). To be noted: T. gondii ME49Luc in HeLa, 72 h, stronger effect = lower value, concentration not given here.
Turning to `O=C(O)C(=O)CBr`, the activity change, negative = inhibition was -21.8% (inactive). On to `Cc1ccc2c(c1)Cc1c(C(=O)NC3CCCCC3)nn(-c3ccc(Cl)cc3Cl)c1-2`, for which the activity change, negative = inhibition is -23.4% (inactive) and -2.64% (inactive).

Regarding `Oc1ccc2c(c1)[C@@]13CCCC[C@@]1(O)[C@@H](C2)N(CC1CCC1)CC3`, the activity change, negative = inhibition is 18.4% (inactive).

On to `Cc1nnc2ccc(-c3cccc(C(F)(F)F)c3)nn12`, for which the activity change, negative = inhibition is -56.7% (inactive) and -76.7% (active).

With `CC(C)[C@@]1(NC(=O)[C@@H]2CC3c4cccc5[nH]cc(c45)C[C@H]3N(C)C2)O[C@@]2(O)[C@@H]3CCCN3C(=O)[C@H](Cc3ccccc3)N2C1=O` (some centres not stated), the activity change, negative = inhibition was -13.7% (inactive).

For the molecule `CC(N)Cc1c[nH]c2ccc(OCc3cccs3)cc12` (configuration not stated), the activity change, negative = inhibition is 1.64% (inactive) and -1.85% (inactive). Take `CCOC(=O)c1ncc2[nH]c3ccc(OCc4ccccc4)cc3c2c1COC`: the activity change, negative = inhibition was -0.724% (inactive) and 16.8% (inactive). Next, `CC(C)(C)NC[C@H](O)COc1cccc2[nH]c(C#N)cc12`: 0.543% (inactive); `CCCC[N+]1(C)[C@@H]2CC(OC(=O)[C@@H](CO)c3ccccc3)C[C@H]1[C@@H]1O[C@@H]12` (some centres not stated): 2.27% (inactive). Consider `CCCCC/C=C\C/C=C\C/C=C\C/C=C\CCCC(=O)NCc1ccc(O)c(OC)c1`, for which the activity change, negative = inhibition was 8.17% (inactive).

Turning to `CC1(C)CC(O)CC(C)(C)N1O`, the activity change, negative = inhibition was 8.37% (inactive) and 5.38% (inactive) and 2.68% (inactive). As to `CCC(C)C(=O)O[C@H]1[C@H](O)C2C(CN3CC(C)CCC3[C@@]2(C)O)C2C[C@]34O[C@]5(O)C(OC(=O)C(C)(O)CC)CC[C@@]3(C)C5C(OC(C)=O)[C@@H](OC(C)=O)C4[C@@]21O` (some centres not stated), the activity change, negative = inhibition is 1.67% (inactive). Next, `C=CCN1CCC23c4c5ccc(O)c4OC2C(=O)CCC3(O)C1C5` (configuration not stated): -2.6% (inactive); `CCC1C(C)=NN=C(c2ccc(OC)c(OC)c2)c2cc(OC)c(OC)cc21` (configuration not stated): 6.78% (inactive); `N#CC(C#N)=NNc1ccc(OC(F)(F)F)cc1`: 20% (inactive).

As for `CCN1C[C@]2(OC(=O)c3ccccc3NC(C)=O)CC[C@@H](OC)[C@]34C1[C@@H](C[C@H]23)[C@@]1(O)C[C@H](OC)[C@H]2C[C@H]4[C@]1(O)[C@H]2OC`, the activity change, negative = inhibition is 10.9% (inactive).

As to `COC(=O)CN1CN(c2ccccc2)C2(CCN(Cc3ccc4ccccc4c3)CC2)C1=O`, the activity change, negative = inhibition was 13.3% (inactive). Turning to `COc1ccc2c(c1)CN(C)CC2c1ccc(Cl)c(Cl)c1` (configuration not stated), the activity change, negative = inhibition is 5.02% (inactive). Regarding `CN1CCc2cc(Cl)c(O)cc2[C@H]2c3ccccc3CC[C@@H]21`, the activity change, negative = inhibition was -4.73% (inactive). With `CCNC(=O)[C@H]1O[C@@H](n2cnc3c(N)ncnc32)[C@H](O)[C@@H]1O`, the activity change, negative = inhibition was -4.22% (inactive). Regarding `CC(C)=CCCN1CCC(NC(=O)[C@](O)(c2ccccc2)C2CCCC2)CC1`, the activity change, negative = inhibition was 1.64% (inactive). For `O=C(O[C@H]1CN2CCC1CC2)N(Cc1cc(F)c(F)c(F)c1)c1cccc(F)c1`, the activity change, negative = inhibition was 16.6% (inactive).

For `COC(=O)CN1CN(c2ccccc2)C2(CCN(Cc3cccc4ccccc34)CC2)C1=O`, the activity change, negative = inhibition is -6.13% (inactive).

For the molecule `Oc1ccc2c3c1OC1[C@@H](O)CC[C@@]4(O)[C@@H](C2)N(CC2CCC2)CC[C@]314` (some centres not stated), the activity change, negative = inhibition is 3.08% (inactive). As for `CCCCCCCCCCCCC/C=C/[C@@H](O)[C@@H](N)COP(=O)(O)OCC[N+](C)(C)C`, the activity change, negative = inhibition is -1.29% (inactive). Next, `FC(F)(F)c1cccc(N2CCNCC2)c1`: -1.94% (inactive). On to `COc1cc2c3cc1Oc1c(OC)c(OC)cc4c1[C@@H](Cc1cccc(c1)Oc1ccc(c(O)c1)C[C@@H]3N(C)CC2)N(C)CC4`, for which the activity change, negative = inhibition is -11.3% (inactive). On to `O=C1CN=C(c2cccc(Br)c2)c2oc3ccccc3c2N1`, for which the activity change, negative = inhibition is 22.5% (inactive). Regarding `CCNC(=O)C1OC(n2cnc3c(N)ncnc32)C(O)C1O` (configuration not stated), the activity change, negative = inhibition is 1.34% (inactive).

Regarding `CC[C@@]1(O)C(=O)OCc2c1cc1n(c2=O)Cc2cc3ccccc3nc2-1`, the activity change, negative = inhibition was -82.2% (active) and -91.4% (active). `c1cncc(C2CCCCN2)c1` (configuration not stated): the activity change, negative = inhibition was 9.05% (inactive) and -25.4% (inactive). On to `C#C[C@]1(O)C=C[C@H]2[C@@H]3CCC4=CC(=O)CC[C@@H]4[C@H]3CC[C@@]21CC`, for which the activity change, negative = inhibition is -40.4% (inactive).

`C/C=C(\C)C(=O)N[C@@H](c1ccccc1)[C@@H](O)C(=O)O[C@H]1C[C@@]2(O)[C@@H](OC(=O)c3ccccc3)[C@@H]3[C@]4(OC(C)=O)CO[C@@H]4C[C@H](O)[C@@]3(C)C(=O)[C@H](OC(C)=O)C(=C1C)C2(C)C`: the activity change, negative = inhibition is -82.1% (active). Consider `c1ccc2c(c1)[nH]c1cnccc12`, for which the activity change, negative = inhibition was -0.879% (inactive). As for `CCCCCCCCCOc1ccc2[nH]cc(CCN)c2c1`, the activity change, negative = inhibition was 7.94% (inactive).

Take `CC1(C)C2CC(=O)[C@]3(C)C(CC[C@@]4(C)[C@H](c5ccoc5)OC(=O)[C@H]5O[C@]543)[C@@]2(C)C(=O)C[C@H]1O` (some centres not stated): the activity change, negative = inhibition was -1.25% (inactive). To `CC(C)C1(NC(=O)C2CC3c4cccc5[nH]cc(c45)CC3N(C)C2)OC2(O)C3CCCN3C(=O)C(Cc3ccccc3)N2C1=O` (configuration not stated) belongs -21.5% (inactive); to `CC(C)CCCC1(C)C=Cc2c(O)c3c(c(CCC(C)C)c2O1)OC12C(CC4CC1C(C)(C)OC2(CCC(C)C(=O)O)C4O)C3=O` (configuration not stated), -3.34% (inactive); to `NCCc1ccccn1`, 26.7% (inactive) and 12% (inactive).

`CN(C)CCNc1nc2cc(O)ccc2c2c1C(=O)c1ccccc1-2`: the activity change, negative = inhibition is -85.6% (active). Regarding `C[C@]12[C@H](O)CC3C(CC[C@@H]4C[C@@H](O)CC[C@]34C)[C@@]1(O)CC[C@@H]2C1=CC(=O)OC1` (some centres not stated), the activity change, negative = inhibition is -84.3% (active). `NC[C@H](CC(=O)O)c1ccc(Cl)cc1`: the activity change, negative = inhibition was 3.97% (inactive). As to `COc1cc([C@@H]2c3cc4c(cc3[C@H](OC(C)=O)[C@H]3COC(=O)[C@H]23)OCO4)cc(OC)c1OC`, the activity change, negative = inhibition was -81.6% (active). Turning to `Cc1cccc(C(C)c2cnc[nH]2)c1C` (configuration not stated), the activity change, negative = inhibition is 15.9% (inactive) and 24.6% (inactive). As for `CCCC(C)(COC(N)=O)COC(N)=O`, the activity change, negative = inhibition is 8.01% (inactive).

In the case of `NC(=O)c1cn(C2OC(CO)[C@H](O)[C@@H]2O)c2ncnc(N)c12` (some centres not stated), the activity change, negative = inhibition was -91.9% (active). Regarding `C/C(=C\c1csc(C)n1)[C@@H]1C[C@@H]2O[C@@H]2CCC[C@H](C)[C@H](O)[C@@H](C)C(=O)C(C)(C)[C@@H](O)CC(=O)O1`, the activity change, negative = inhibition is -69.4% (inactive).

On to `O=c1[nH]c2ccc(Cl)cc2c(N[C@@H]2CN3CCC2CC3)c1-c1nc2ccccc2[nH]1`, for which the activity change, negative = inhibition is -83.1% (active). Take `CCCC(C)C1(CC)C(=O)NC(=O)NC1=O` (configuration not stated): the activity change, negative = inhibition was 19.8% (inactive).

With `Oc1c(I)cc(I)cc1I`, the activity change, negative = inhibition is 3.61% (inactive). `CN(C)c1ccc(/C=C2\CCCN=C2c2cccnc2)cc1`: the activity change, negative = inhibition was -1.7% (inactive) and -12.2% (inactive). Take `CCC(Oc1ccc(Cl)cc1)C(=O)OC1CC2CCC(C1)N2C` (configuration not stated): the activity change, negative = inhibition was -2.85% (inactive) and -12.4% (inactive).

The record behind these values is PubChem BioAssay AID1259421 (Broad Institute, 2018).
